Test results as given in PubChem BioAssay (NCATS).
Results filed as inconclusive are left out. Activity calls are given as the source filed them. Calls follow the shape of the dose curve; as a rule, active = well fitted curve in the direction sought with a large enough effect; inconclusive = small, poorly fitted or top-dose-only effect, or another doubt; inactive = no such curve, though single readings can be large; an effect the other way counts as inactive or inconclusive.

Legend:
[1] = qHTS of pediatric cancer cell lines to identify multiple opportunities for drug repurposing: Primary screen for SK-N-SH cells (AID 1347098); also: nearly all actives have a fitted effect of over 65% in size; also: potency is read from the fitted curve at half-maximal effect
Outline: (§1)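 Cells (500-1,000/well) rested 5 h, then received compounds for 48 h; metabolically active cells were measured by CellTiter-Glo luminescence. Final concentrations spanned up to 46 µM (MIPE, 11-point) or 0.59 nM-46 µM (NPC, 8-point) in primary screens, 11-point in follow-ups.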

[2] = qHTS of pediatric cancer cell lines to identify multiple opportunities for drug repurposing: Primary screen for BT-12 cells (AID 1347101); also: nearly all actives have a fitted effect of over 25% in size
Outline: as §1

[3] = qHTS of pediatric cancer cell lines to identify multiple opportunities for drug repurposing: Primary screen for Rh18 cells (AID 1347102); also: nearly all actives have a fitted effect of over 65% in size
Outline: (§2)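 Viability after 48 h compound treatment at 37C, 500-1,000 cells/well, read as ATP luminescence with CellTiter-Glo. Primary screens used 11-point (MIPE, 0.78 nM-46 µM) or 8-point (NPC, 0.59 nM-46 µM) final concentrations; follow-up screens used 11-point dilutions.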

[4] = qHTS of pediatric cancer cell lines to identify multiple opportunities for drug repurposing: Primary screen for control Hh wild type fibroblast cells (AID 1347106);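 also: series mostly up to about 46 µM; a drop in luminescence marks cytotoxicity and a rise apparent proliferation; nearly all actives have a fitted effect of over 55% in size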
Outline: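 Cells (500-1,000/well) in growth media were settled 5 h at 37 degrees C, then given compounds for 48 h. Viability was read as CellTiter-Glo luminescence. Primary runs used MIPE at 11 points (0.78 nM-46 µM) and NPC at 8 points (0.59 nM-46 µM); follow-ups used 11 points.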

[5] = qHTS of pediatric cancer cell lines to identify multiple opportunities for drug repurposing: Primary screen for NB1643 cells (AID 1347099); also: nearly all actives have a fitted effect of over 50% in size; also: potency is read from the fitted curve at half-maximal effect
Outline: (§3)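 Plated cells (500-1,000 per well, growth media) were allowed to settle for 5 hours, treated with compound dilutions for 48 hours, then lysed with CellTiter-Glo for 15 min at room temperature before luminescence reading.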

[6] = qHTS of pediatric cancer cell lines to identify multiple opportunities for drug repurposing: Primary screen for OHS-50 cells (AID 1347103); also: nearly all actives have a fitted effect of over 40% in size
Outline: as §1

[7] = qHTS of pediatric cancer cell lines to identify multiple opportunities for drug repurposing: Primary screen for RD cells (AID 1347104); also: nearly all actives have a fitted effect of over 55% in size; also: potency is read from the fitted curve at half-maximal effect
Outline: as §3

[8] = qHTS of pediatric cancer cell lines to identify multiple opportunities for drug repurposing: Primary screen for Rh30 cells (AID 1347107); also: series mostly up to about 46 µM; nearly all actives have a fitted effect of over 75% in size
Outline: as §2

[9] = qHTS of pediatric cancer cell lines to identify multiple opportunities for drug repurposing: Primary screen for Rh41 cells (AID 1347108); also: nearly all actives have a fitted effect of over 70% in size; also: potency is read from the fitted curve at half-maximal effect
Outline: as §3

[10] = qHTS of pediatric cancer cell lines to identify multiple opportunities for drug repurposing: Confirmatory screen for NB1643 cells (AID 1347109); also: nearly all actives have a fitted effect of over 45% in size
Outline: as §2

[11] = qHTS of pediatric cancer cell lines to identify multiple opportunities for drug repurposing: Confirmatory screen for A673 cells (AID 1347110); also: nearly all actives have a fitted effect of over 65% in size; also: potency is read from the fitted curve at half-maximal effect
Outline: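 Viability was read as ATP luminescence (CellTiter-Glo) after 48 h of compound exposure at 37 C in A673 cells seeded at 500-1,000/well. Titrations reached 46 uM final, with 11 points in the confirmatory screen. Concentration-response curves were fitted directly.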

[12] = qHTS of pediatric cancer cell lines to identify multiple opportunities for drug repurposing: Confirmatory screen for BT-12 cells (AID 1347112); also: nearly all actives have a fitted effect of over 55% in size
Outline: as §2

[13] = qHTS of pediatric cancer cell lines to identify multiple opportunities for drug repurposing: Confirmatory screen for DAOY cells (AID 1347114); also: nearly all actives have a fitted effect of over 65% in size
Outline: (§4)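 Viability measured as metabolically active cells via CellTiter-Glo luminescence following 48 hours of compound exposure, 11-point dilutions in confirmatory testing. 500-1,000 cells/well plated 5 hours before dosing; controls were DMSO and 2.3 µM bortezomib.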

[14] = qHTS of pediatric cancer cell lines to identify multiple opportunities for drug repurposing: Confirmatory screen for NB-EBc1 cells (AID 1347115); also: nearly all actives have a fitted effect of over 45% in size
Outline: as §2

[15] = qHTS of pediatric cancer cell lines to identify multiple opportunities for drug repurposing: Confirmatory screen for SJ-GBM2 cells (AID 1347116); conditions: outcome: dose series up to 45.9 µM; also: nearly all actives have a fitted effect of over 60% in size
Outline: as §4

[16] = qHTS of pediatric cancer cell lines to identify multiple opportunities for drug repurposing: Primary screen for MG 63 (6-TG R) cells (AID 1347105); also: nearly all actives have a fitted effect of over 50% in size; also: potency is read from the fitted curve at half-maximal effect
Outline: as §3

[17] = qHTS of pediatric cancer cell lines to identify multiple opportunities for drug repurposing: Primary screen for LAN-5 cells (AID 1347100); also: potency is read from the fitted curve at half-maximal effect
Outline: as §2

[18] = qHTS of pediatric cancer cell lines to identify multiple opportunities for drug repurposing: Confirmatory screen for LAN-5 cells (AID 1347113); conditions: outcome: dose series up to 45.9 µM; also: nearly all actives have a fitted effect of over 65% in size
Outline: as §2

[19] = qHTS of pediatric cancer cell lines to identify multiple opportunities for drug repurposing: Confirmatory screen for BT-37 cells (AID 1347117); also: nearly all actives have a fitted effect of over 55% in size
Outline: as §2

[20] = qHTS of pediatric cancer cell lines to identify multiple opportunities for drug repurposing: Confirmatory screen for SK-N-MC cells (AID 1347111);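 also: cells exposed to compound for 48 h before the readout; nearly all actives have a fitted effect of over 70% in size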
Outline: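 SK-N-MC cells at 500-1,000 cells/well in growth media were pre-incubated 5 h, then exposed to compounds at 11-point dilutions for 48 h at 37 degrees C, 5% CO2. Viability was read as CellTiter-Glo luminescence.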

Measured: Potency

COc1cccc(C(=O)CCN[C@@H](C)[C@H](O)c2ccccc2)c1
active: [1] 30.7 µM
inactive: [2] | [3] | [4]

CCOP(=S)(OCC)Oc1ccc2c(C)c(Cl)c(=O)oc2c1
not listed: [1] | [16] | [17] | [18] | [19] | [20]
inactive: all other assays above

C[C@]12CC[C@H]3[C@@H](CCC4=CC(=O)CC[C@@H]43)[C@@H]1CC[C@@H]2OC(=O)CCC1CCCCC1
inactive: [1] | [5] | [2] | [3] | [7] | [16] | [4] | [8] | [9]

CCCN(CCC)C(=O)Cc1c(-c2ccc(Cl)cc2)nc2ccc(Cl)cn12
active: [11] 10.4 µM
not listed: [2] | [5] | [6] | [9] | [13] | [20]
inactive: all other assays above

Clc1ccccc1N1CCNCC1
inactive: [1] | [5] | [17] | [3] | [6] | [7] | [4] | [8] | [9]

CC(C)=CC1C(C(=O)OCN2C(=O)C3=C(CCCC3)C2=O)C1(C)C (stereo unspecified)
inactive: [3] | [6] | [7] | [16] | [4] | [8] | [9]

Clc1ccc(C(c2ccc(Cl)cc2)C(Cl)(Cl)Cl)cc1
inactive: [17] | [2] | [3] | [7] | [4] | [8] | [9]

CC(C)C[C@H](CN)CC(=O)O
inactive: [17] | [2] | [3] | [6] | [7] | [4] | [8]

CC(C)c1cccc(C(C)C)c1O
inactive: [5] | [17] | [3] | [6] | [7] | [16] | [4] | [8] | [9]

C[C@](O)(CS(=O)(=O)c1ccc(F)cc1)C(=O)Nc1ccc(C#N)c(C(F)(F)F)c1
active: [1] 2.41 µM | [5] 2.96 µM | [17] 2.96 µM | [7] 5.9 µM | [16] 1.18 µM | [9] 2.96 µM
inactive: [6] | [10] | [20] | [12] | [18] | [14] | [15] | [19]

C[C@]12CC[C@H]3[C@@H](CCC4=CC(=O)CC[C@@H]43)[C@@H]1CC[C@@H]2OC(=O)CCc1ccco1
inactive: [1] | [5] | [17] | [3] | [7] | [16] | [4] | [8] | [9]

O=c1[nH]oc2c1CCNC2
inactive: [1] | [5] | [17] | [3] | [6] | [7] | [4] | [8] | [9]

CC[N+]1(CC)CCC(OC(=O)C(O)(c2ccccc2)c2ccccc2)C1 (stereo unspecified)
inactive: [1] | [5] | [17] | [3] | [6] | [7] | [4] | [8] | [9]
